According to PubChem BioAssay (NCATS):
Several values for one entry are separate records, joined by “and”; a condition that tells them apart may be missing. Equal values may be shown once. Activity calls are given as the source filed them. Calls follow the shape of the dose curve; as a rule, active = well fitted activation curve with a large enough effect; inconclusive = small, poorly fitted or top-dose-only effect; inactive = no such curve, though single readings can be large or run the other way.

target: Cytochrome P450 3A4 (Homo sapiens) (UniProt P08684); assay: qHTS Assay for Activators of Cytochrome P450 3A4 (AID 885); conditions: recombinant CYP3A4, Luciferin-PPXE luminescence, 60 min; series mostly up to 57.1 µM; also: nearly all actives have a fitted effect of over 65% in size
Sequence (P08684 whole entry, looked up): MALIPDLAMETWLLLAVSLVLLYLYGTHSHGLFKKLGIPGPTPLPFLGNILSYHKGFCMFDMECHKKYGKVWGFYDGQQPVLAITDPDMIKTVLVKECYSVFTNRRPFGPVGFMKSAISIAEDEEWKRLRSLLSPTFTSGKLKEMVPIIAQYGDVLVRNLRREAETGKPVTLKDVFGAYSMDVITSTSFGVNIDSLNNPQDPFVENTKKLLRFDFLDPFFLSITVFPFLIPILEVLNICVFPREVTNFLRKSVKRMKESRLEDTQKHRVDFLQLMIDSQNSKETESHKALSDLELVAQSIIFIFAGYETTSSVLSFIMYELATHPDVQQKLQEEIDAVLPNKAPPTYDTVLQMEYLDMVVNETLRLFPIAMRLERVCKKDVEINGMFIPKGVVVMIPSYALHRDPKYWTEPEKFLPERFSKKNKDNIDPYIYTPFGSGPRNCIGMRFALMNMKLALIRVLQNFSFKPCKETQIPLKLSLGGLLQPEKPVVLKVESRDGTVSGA
Outline: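 Luminescent readout of luciferin formed from 25 uM Luciferin-PPXE (KM level) by 20 nM CYP3A4 in 200 mM KPO4, with 60 min NADPH-driven reaction at room temperature after 10 min compound exposure. Ketoconazole (57 uM) defined 100% inhibition.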

Activity change, positive = activation, inactive:
CC(C)=NO[C@@H](C)c1cc(-c2c(C)cc(C)cc2C)no1 -45% [at 11.4 µM]
C[C@H](O/N=C1/[C@H]2O[C@@H]2[C@@H](O)[C@H]2[C@H]1CCn1c(=O)n(-c3ccccc3)c(=O)n12)c1cn([C@H](CO)Cc2ccccc2)nn1 -48.5% [at 11.4 µM] and -48.2% [at 11.4 µM]
Cc1ccc(S(=O)(=O)N[C@H]2COC(=O)[C@@H](C)COC(=O)[C@H](C)NC(=O)C/C=C\[C@H]2C)cc1 -40.2% [at 11.4 µM]
CC(C)(C)N1C(=O)[C@H]2[C@H]3[C@H](O)[C@H](O)C/C(=N/OC[C@@H](O)COCc4ccco4)[C@H]3CC[C@@H]2C1=O -30.9% [at 11.4 µM]
O=C1[C@@H]2[C@H]3[C@H](O)[C@H](O)C/C(=N/OCc4ccccc4)[C@H]3CC[C@H]2C(=O)N1c1ccc(F)cc1F -34.3% [at 11.4 µM]
CCc1cc2c(nc1CC)CCN(CC/C(C)=N/OC[C@H]1O[C@H](c3ccccc3)C=C[C@@H]1Oc1ccc(OC)cc1)C2 -51.8% [at 11.4 µM]
CC[C@@H](c1ccccc1)n1c(=O)n2n(c1=O)[C@H]1[C@H](O)[C@H]3O[C@@H]3/C(=N/OCc3ccccc3)[C@@H]1CC2 -33.4% [at 11.4 µM]
CC(C)=CCC/C(C)=C/CO/N=C1/C[C@@H](O)[C@@H](O)[C@@H]2[C@@H]3C(=O)N(Cc4ccccc4)C(=O)[C@H]3CC[C@H]12 -49.8% [at 11.4 µM]
CO[C@H]1COC(=O)[C@@H](C)COC(=O)[C@@H](Cc2ccccc2)NC(=O)C/C=C\[C@H]1C -36.8% [at 11.4 µM]
O=C1[C@H]2[C@H]3[C@H](O)[C@H](O)C/C(=N/OC[C@@H](O)COCc4ccco4)[C@@H]3CC[C@@H]2C(=O)N1C1CCCCC1 -51.1% [at 11.4 µM]
CC(C)CO/N=C1/C[C@@H](O)[C@@H](O)[C@@H]2[C@@H]3C(=O)N(Cc4ccccc4)C(=O)[C@H]3CC[C@H]12 -30.2% [at 11.4 µM]
CO[C@H]1COC(=O)CCC[C@@H](C)[C@H](OC)COC(=O)[C@H]2CCCN2C(=O)C/C=C\[C@@H]1C -30.7% [at 11.4 µM]
CO[C@H]1COC(=O)[C@@H](Cc2ccccc2)NC(=O)[C@@H](C)COC(=O)C/C=C\[C@@H]1C -36.9% [at 11.4 µM]
COC(=O)C/C=C\[C@@H](C)[C@@H](/C=N\OC[C@@H](C)[C@H](OCc1ccccc1)C(C)C)OC -33% [at 11.4 µM]
Cc1ccc(S(=O)(=O)N[C@H]2COC(=O)[C@H](C)COC(=O)[C@H](C)NC(=O)C/C=C\[C@H]2C)cc1 -41.3% [at 11.4 µM]
CC(C)=CCC/C(C)=C/CO/N=C1/C[C@@H](O)[C@@H](O)[C@@H]2[C@H]3C(=O)N(c4ccc(F)cc4F)C(=O)[C@@H]3CC[C@@H]12 -30.2% [at 11.4 µM]
CCc1cc2c(nc1CC)CCN(CC/C(C)=N/OCC[C@@H]1C=C[C@H](OC(C)=O)[C@H](COC(C)=O)O1)C2 -32.1% [at 11.4 µM]

Potency, inactive:
COC(=O)[C@@H]1C[C@@]2(O)[C@@H](O)[C@@H](O)[C@@H](O)C[C@H]2N1Cc1cc(F)ccc1F
COC(=O)c1ccc(C23CC4(C2)[C@H](CN(C)[C@@H]4c2ccccc2)C3c2ccc(C(F)(F)F)cc2)cc1 (stereo partly specified)
Nc1cc(=O)[nH]c(=O)n1CC1CC1
CCC1=C(OC(=O)N(CC)CC)N2C(=O)OC(=NCCOC)[C@]2(C)[C@H]2C1=CC[C@H]1C(=O)NC(=O)[C@H]12
N#Cc1ccc(C23CC4(C2)[C@H](CN(Cc2ccc(-c5ccccc5)cc2)[C@@H]4c2ccccc2)C3c2ccccc2)cc1 (stereo partly specified)
COC(=O)CN=C1OC(=O)N2C(=O)C3=C4C(C[C@H]5C(=O)N(c6ccccc6)C(=O)[C@H]5[C@H]4[C@@]12Cc1ccccc1)[C@H]1C(=O)N(c2ccccc2)C(=O)[C@H]1[C@H]3C (stereo partly specified)
O=C(O)c1sccc1S(=O)(=O)Nc1ccc(Cl)cc1
COC(=O)c1cccc(C#CC(NP(=O)(c2ccccc2)c2ccccc2)c2ccccc2)c1 (stereo unspecified)
Nc1cc(=O)[nH]c(=O)n1Cc1ccccc1
